Screening data as filed in PubChem.
IDE act – activators of human insulin-degrading enzyme in cells. HEK cells, FAbeta-B cleavage, fluorescence polarization; 0% vehicle, 100% cell-free pure enzyme wells. P14735. 340,000 compounds, 0.073% hits. activation, % at 5.96 µM;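 active means activation above the mean of all tested compounds plus 3 SD, set per screening campaign, cut at about 17% in these data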
Target sequence (P14735 whole entry, looked up): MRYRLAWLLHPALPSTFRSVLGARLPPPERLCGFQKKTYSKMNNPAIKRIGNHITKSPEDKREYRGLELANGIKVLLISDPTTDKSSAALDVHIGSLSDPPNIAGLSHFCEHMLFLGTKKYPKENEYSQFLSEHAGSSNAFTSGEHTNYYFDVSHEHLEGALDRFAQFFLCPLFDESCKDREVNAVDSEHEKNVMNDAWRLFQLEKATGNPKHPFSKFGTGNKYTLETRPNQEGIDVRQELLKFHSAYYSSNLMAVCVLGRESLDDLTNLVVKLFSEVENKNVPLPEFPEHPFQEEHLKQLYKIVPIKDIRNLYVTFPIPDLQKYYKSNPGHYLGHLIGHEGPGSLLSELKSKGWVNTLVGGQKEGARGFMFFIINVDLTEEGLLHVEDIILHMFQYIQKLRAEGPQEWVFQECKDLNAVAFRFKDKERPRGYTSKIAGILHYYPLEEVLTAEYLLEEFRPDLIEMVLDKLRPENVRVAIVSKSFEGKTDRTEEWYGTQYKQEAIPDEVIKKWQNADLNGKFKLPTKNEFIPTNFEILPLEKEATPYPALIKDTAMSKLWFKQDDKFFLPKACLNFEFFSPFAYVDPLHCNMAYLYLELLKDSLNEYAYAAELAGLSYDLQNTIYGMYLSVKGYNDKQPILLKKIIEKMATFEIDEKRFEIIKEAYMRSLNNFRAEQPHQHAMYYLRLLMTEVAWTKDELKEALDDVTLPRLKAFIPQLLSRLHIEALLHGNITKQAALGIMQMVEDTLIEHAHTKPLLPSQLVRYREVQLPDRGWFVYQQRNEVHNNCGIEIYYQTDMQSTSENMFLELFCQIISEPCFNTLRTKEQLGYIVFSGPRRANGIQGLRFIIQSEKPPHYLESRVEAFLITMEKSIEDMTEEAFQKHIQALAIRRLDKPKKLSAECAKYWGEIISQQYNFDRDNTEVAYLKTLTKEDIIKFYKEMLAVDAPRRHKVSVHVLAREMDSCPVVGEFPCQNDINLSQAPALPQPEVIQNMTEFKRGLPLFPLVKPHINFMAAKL
TPT1 inh – blocks Candida albicans tRNA 2'-phosphotransferase; 300,000 compounds, 0.81% hits; AID 1962; inhibition, % at 5 µM; recombinant caTPT1, FP RNA substrate dephosphorylation;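 active means inhibition above the mean of all tested compounds plus 3 SD, set per screening campaign, cut at about 24% in these data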
Myeloid diff 2 – compounds promoting myeloid differentiation; ER-HoxA9 myeloid progenitors, lysozyme-GFP differentiation, flow cytometry; calls only at 10 µM; 360,000 compounds, 1% hits; AID 624256;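 active means normalized GFP-positive differentiation at or above the plate's own cutoff, the solvent-only control mean plus 3 SD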;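 further: cells exposed to compound for four days before flow analysis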
CRFBP-R2 block – antagonists of CRF-binding protein/CRF-R2 receptor complex | HEK293 CRF-R2/CRF-BP, CRF-induced calcium fluorescence | inhibition, % at 11.8 µM | 350,000 compounds, 0.59% hits;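 active means inhibition of the ligand-induced calcium signal above about 50% at the single tested concentration, limit read from the data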
CRFR2-BP ag – agonists of human CRF-binding protein/CRF-R2 receptor complex. HEK293 CRF-R2/CRF-BP, calcium dye fluorescence (FLIPR); percent of saturating CRF peptide response. activation, % at 13.2 µM. 350,000 compounds, 0.46% hits. AID 588473;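 active means activation of at least 50%, plus an integration ratio under a set limit after plate pattern correction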
IDE cell inh – cellular human IDE inhibition. HEK cells, FAbetaB cleavage, fluorescence polarization. 320,000 compounds, 0.41% hits. AID 434962. P14735. inhibition, % at 5.59 µM;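 active means percent inhibition above the average of all tested compounds plus 3 SD, set per screening campaign, cut at about 16% in these data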;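 further: IDE supplied by intact live HEK cells; FP after avidin binding of uncleaved biotin substrate so inhibition keeps polarization high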
Myeloid diff CP1 – myeloid differentiation induction; ER-HoxA9 myeloid progenitors, GFP/Mac1 double-positive flow; calls only; shares compounds with Myeloid diff 2; 2,300 compounds, 2% hits;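 active means share of green or green-and-red cells above 9 and 9% in run 1 or 4 and 3% in run 2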
GFP autofluor – compound fluorescence in myeloid differentiation counter-screen; shares compounds with Myeloid diff 2; ER-HoxA9 myeloid progenitors, no estrogen, GFP autofluorescence flow cytometry; vehicle wells 0%, positive control 100%; fluorescence response, % (no concentration beside the values); 2,300 compounds, 7.4% hits; AID 651707;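 active means over 5% cells positive for green fluorescent reporter, or over 2% positive for both it and APC stain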
Each line names hits and unclear results; the compound was inactive in the other large screens (follow-up assays come after a bar, where shown); ! = not confirmed by another sample. Sampled rows, rich in hits. Any-hit rate of the full collection: about 2.6%.

CCOC(=O)c1c(S(=O)(=O)NCC(=O)Nc2ccc(OC)cc2)c(C)n(C)c1C	none
O=C(CCc1ccc(O)c(O)c1)NNC(=S)Nc1ccc(Br)cc1Cl	none (no result: IDE act)
N#CC1=C(N)Oc2n[nH]c(-c3ccccn3)c2C1c1c(F)cccc1Cl (stereo not given)	none | Myeloid diff CP1 inactive | GFP autofluor inactive
Oc1ccc(-c2cnc3c(Nc4cccc(OC(F)(F)C(F)F)c4)nccn23)cc1	Myeloid diff 2 active (no result: IDE act, TPT1 inh, CRFBP-R2 block, CRFR2-BP ag, IDE cell inh) | Myeloid diff CP1 inactive | GFP autofluor inactive
COc1cc(C(=O)NCC(c2ccco2)N2CCCC2)ccc1OCc1ccc(Cl)cc1Cl (stereo not given)	Myeloid diff 2 active (no result: TPT1 inh, IDE cell inh) | Myeloid diff CP1 inactive | GFP autofluor inactive
Cc1ccc(CNC(=O)[C@H](C)NC(=O)C2CCN(C(=O)[C@@H]3CCCN3C(=O)OC(C)(C)C)CC2)cc1	Myeloid diff 2 active | Myeloid diff CP1 inactive | GFP autofluor inactive
COc1ccc(C(=O)NC(=S)Nc2ccc(S(=O)(=O)Nc3cc(OC)nc(OC)n3)cc2)cc1	Myeloid diff 2 active | Myeloid diff CP1 inactive | GFP autofluor inactive
CCOC(=O)C1CCN(Cc2cc(C(C)C)c(O)c(C(C)C)c2)CC1	Myeloid diff 2 active | Myeloid diff CP1 inactive | GFP autofluor inactive
COc1ccc(C(=O)NC(=S)NNC(=O)c2cnccn2)cc1	Myeloid diff 2 inconclusive
COc1ccc(CNC(=O)c2ccc3c(c2)NC(=O)C(C)S3)cc1 (stereo not given)	none
COc1ccc(-n2c(SCC(N)=O)nnc2-c2ccc(NS(=O)(=O)c3ccc(C)cc3)cc2)cc1	Myeloid diff 2 active | Myeloid diff CP1 inactive | GFP autofluor inactive
Nc1ccc(NC(=O)c2ccccc2)c2c1C(=O)c1ccccc1C2=O	none | Myeloid diff CP1 inactive | GFP autofluor inactive
C=CCOc1ccc(C2C(C(=O)c3ccco3)=C(O)C(=O)N2Cc2cccnc2)cc1 (stereo not given)	none | Myeloid diff CP1 inactive | GFP autofluor 13
CC12CC3(C)CC(C)(C1)CC(C(=O)NC(=S)N1CCCC1)(C2)C3	none
CCCCn1c(N)c(N(C(=O)CSc2nnc(C)n2-c2ccccc2)C2CCCC2)c(=O)[nH]c1=O	none (no result: TPT1 inh)
CCOC(=O)c1oc2ccc(CNC3CCCCC3)c(Cl)c2c1C	Myeloid diff 2 active | Myeloid diff CP1 inactive | GFP autofluor inactive
COc1cc(CNCc2ccccn2)ccc1OCc1cccc(Cl)c1	Myeloid diff 2 inconclusive
c1ccc(COCCCn2cc(-c3ccccc3)nn2)cc1	Myeloid diff 2 active | Myeloid diff CP1 inactive | GFP autofluor inactive
CC1(C)Cn2c(nnc2-c2cccc(O)c2)S1	Myeloid diff 2 active | Myeloid diff CP1 inactive | GFP autofluor inactive
COc1ccc(-c2cc3ccccc3n2CC(O)CN2CCC(C)CC2)cc1 (stereo not given)	none | Myeloid diff CP1 inactive | GFP autofluor inactive
OC(Cc1cccc(Br)c1)c1ncc(-c2cccc(C(F)(F)F)c2)[nH]1 (stereo not given)	none (no result: IDE act, TPT1 inh, CRFBP-R2 block, CRFR2-BP ag, IDE cell inh)
COc1ccccc1NC(=O)Cn1c2ccccc2c2nc3n(c(=O)c21)CCS3	Myeloid diff 2 active | Myeloid diff CP1 inactive | GFP autofluor inactive
CN1CCN(S(=O)(=O)c2cccs2)CC1	none
CC(C)(C)NCC(O)Cn1cc(C=O)c2ccccc21 (stereo not given)	none | Myeloid diff CP1 inactive | GFP autofluor inactive
O=C1NC2(CCCCC2)C(=O)N1/N=C/c1ccccc1Br	none
O=C(NCc1ccccc1)c1cc(C2CCCN(S(=O)(=O)c3cccs3)C2)on1 (stereo not given)	none (no result: IDE act, TPT1 inh, CRFBP-R2 block, CRFR2-BP ag, IDE cell inh)
Cc1cc(C)nc(SCC(=O)NC2CCCCC2C)n1 (stereo not given)	none
CCc1nc2c(OCc3ccc(F)c(F)c3)cccn2c1N(C)C(=O)c1ccncc1	none (no result: IDE act, TPT1 inh, CRFBP-R2 block, CRFR2-BP ag, IDE cell inh)
CN(C)CCN(C(=O)c1cccc(Cl)c1)c1nc2c(Cl)cccc2s1	none
COc1ccc(/C=C/C(O)=C2/C(=O)N(C)C3(C)CC2c2ccccc2O3)cc1 (stereo not given)	Myeloid diff 2 active | Myeloid diff CP1 active | GFP autofluor inactive
CC12CCC(C(=O)OC3CCCCC3)(OC1=O)C2(C)C (stereo not given)	none
O=S(=O)(NC1CCCCC1N1CCN(c2cccc(Cl)c2)CC1)c1ccccc1 (stereo not given)	none
